Screening data as filed in PubChem BioAssay.
CYP2C9 activ = increases human cytochrome P450 2C9 activity. activation factor at 5 µM. actives 1.4% (n = 96,000). recombinant CYP2C9, luciferin-H conversion, luminescence; hits give high values; factor 1 = untreated enzyme, 0 = blocked;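 active = activation factor of 2 or more for CYP2C9 at a 5 µM dose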;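 also: 0 = sulfaphenazole-blocked wells and 1 = vehicle-only wells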
Target sequence (P11712 whole entry, looked up): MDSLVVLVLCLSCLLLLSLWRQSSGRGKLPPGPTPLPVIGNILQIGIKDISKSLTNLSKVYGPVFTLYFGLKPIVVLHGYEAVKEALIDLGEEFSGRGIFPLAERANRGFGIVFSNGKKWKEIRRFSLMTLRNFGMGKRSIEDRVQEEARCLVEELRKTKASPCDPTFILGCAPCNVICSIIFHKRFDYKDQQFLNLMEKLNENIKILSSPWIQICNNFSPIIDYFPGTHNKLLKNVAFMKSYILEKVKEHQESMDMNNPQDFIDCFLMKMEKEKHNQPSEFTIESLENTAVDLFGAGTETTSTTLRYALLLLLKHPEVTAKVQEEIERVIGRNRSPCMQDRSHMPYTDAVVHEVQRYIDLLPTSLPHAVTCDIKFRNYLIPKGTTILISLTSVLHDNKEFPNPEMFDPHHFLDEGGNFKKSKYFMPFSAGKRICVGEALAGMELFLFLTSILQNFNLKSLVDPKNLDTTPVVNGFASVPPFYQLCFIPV
CYP2C19 activ = cytochrome P450 2C19 (human) activation; 96,000 tested, under 10 active; P33261; activation factor at 5 µM; AID 1025; recombinant CYP2C19, luciferin-H EGE luminescence; hits give high values; 0 = fully inhibited enzyme, 1 = untreated enzyme;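 active = activation factor of at least 2 at 5 µM in the primary screen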;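 also: 0 = wells with 2.5 mM tranylcypromine and 1 = vehicle-only wells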
CYP2C9 inhib = blocks human cytochrome P450 2C9. P11712. AID 777. inhibition, % at 5 µM. CYP2C9 Supersomes, luciferin-H conversion, luminescence. actives 20% (n = 96,000);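 active = blocking of liver enzyme CYP2C9 beyond about 50% at 5 µM, limit read from the data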
CYP2C19 inhib = blocks human cytochrome P450 2C19; P33261; CYP2C19 Supersomes, luciferin-H EGE luminescence, 30 min; inhibition, % at 5 µM; actives 21% (n = 96,000);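 active = CYP2C19 inhibition above a set limit at 5 µM in the primary screen, cut at about 50% in these data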;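 also: plate controls were negative control wells for no effect and 2.5 mM tranylcypromine positive control for full effect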
PostGolgi ctrl = yeast control strain growth, post-Golgi counter-screen | inhibition, % at 10 µM | efflux-deficient yeast background strain, growth absorbance A615, 16 h | actives 5% (n = 98,000)
PostGolgi yeast = growth inhibition of a yeast mutant, post-Golgi transport screen; AID 739; inhibition, % at 10 µM; post-Golgi transport phenotypic cell assay; actives 0.9% (n = 98,000);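 also: yeast cells grown in 1536-well plates; yeast grown about 18 h at 30C before absorbance read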
Starred values were filed as active, the others as inactive. An excerpt weighted towards active compounds, which were near 32% of everything screened. Rule as the data show it, unless noted: active = inhibition above about 30%; inactive = the rest.

Screening CSc1cccc(NC(=O)/C=C/c2ccccc2)c1 returned CYP2C9 activ 1.9, CYP2C19 activ 0.4, CYP2C9 inhib -91, CYP2C19 inhib 55*, PostGolgi ctrl -1 and PostGolgi yeast -9.
Screening CCc1ccc(OCC(=O)NCc2ccco2)c(Br)c1 returned CYP2C9 activ 0.3, CYP2C19 activ 0.1, CYP2C9 inhib 72*, CYP2C19 inhib 87*, PostGolgi ctrl 10 and PostGolgi yeast -8.
`Cc1ccc(Cn2cc(SCC(=O)Nc3nccs3)c3ccccc32)cc1` gave CYP2C9 activ 0.1, CYP2C19 activ 1.1, CYP2C9 inhib 91*, CYP2C19 inhib -10, PostGolgi ctrl -6 and PostGolgi yeast -4.
Screening O=C(Cn1nnc(-c2ccccc2)n1)OCc1ccccc1 returned CYP2C9 activ 0.9, CYP2C19 activ 0.7, CYP2C9 inhib 10, CYP2C19 inhib 34, PostGolgi ctrl 7 and PostGolgi yeast -6.
`COc1ccc(OC)c2c(C)cc(N3CCN(C(=O)c4ccc(Cl)cc4)CC3)nc12` gave CYP2C9 activ 0.4, CYP2C19 activ 0.6, CYP2C9 inhib 56*, CYP2C19 inhib 40, PostGolgi ctrl 24 and PostGolgi yeast -2.
O=C(Nc1nc(-c2ccccc2)cs1)c1cccs1 was read as CYP2C9 activ 0.7, CYP2C19 activ 0.8, CYP2C9 inhib 34, CYP2C19 inhib 15, PostGolgi ctrl 0 and PostGolgi yeast -9.
Screening Cc1ccccc1C1CC(c2ccccc2)Nc2ncnn21 (stereo not given) returned CYP2C9 activ 0.9, CYP2C19 activ 0.6, CYP2C9 inhib 10, CYP2C19 inhib 36, PostGolgi ctrl 7 and PostGolgi yeast 0.
Screening COc1ccc2c(c1)SCCC2=O returned CYP2C9 activ 0.7, CYP2C19 activ 0.7, CYP2C9 inhib 31, CYP2C19 inhib 34, PostGolgi ctrl 1 and PostGolgi yeast 1.
Screening Cc1noc(C)c1S(=O)(=O)Nc1ccc(C(=O)N2CCN(c3cccc(Cl)c3)CC2)cc1 returned CYP2C9 activ 0.2, CYP2C19 activ 1.1, CYP2C9 inhib 79*, CYP2C19 inhib -6, PostGolgi ctrl 12 and PostGolgi yeast 18.
Cc1ccccc1NC(=S)NC(NC(=O)c1ccccc1C)C(Cl)(Cl)Cl (stereo not given) was read as CYP2C9 activ 1, CYP2C19 activ 1, CYP2C9 inhib 0, CYP2C19 inhib 3, PostGolgi ctrl 4 and PostGolgi yeast -1.
`Clc1ccc(Cc2noc(CN3CCN(c4ccccc4)CC3)n2)c(Cl)c1` gave CYP2C9 activ 0.9, CYP2C19 activ 0.9, CYP2C9 inhib 14, CYP2C19 inhib 11, PostGolgi ctrl 4 and PostGolgi yeast -3.
Cc1cc(C)c(C#N)c(SC(F)F)n1 was read as CYP2C9 activ 1.2, CYP2C19 activ 1, CYP2C9 inhib -23, CYP2C19 inhib -4, PostGolgi ctrl 9 and PostGolgi yeast -2.
Screening O=C(COC(=O)CCC(=O)c1ccc2c(c1)OCCO2)NCc1ccc2c(c1)OCO2 returned CYP2C9 activ 0.2, CYP2C19 activ 0.5, CYP2C9 inhib 81*, CYP2C19 inhib 50, PostGolgi ctrl 4 and PostGolgi yeast -1.
Screening CC(C)c1nc(NCCN2CCOCC2)c(C#N)c2c1COC(C)(C)C2 returned CYP2C9 activ 0.5, CYP2C19 activ 0.9, CYP2C9 inhib 45, CYP2C19 inhib 15, PostGolgi ctrl 60* and PostGolgi yeast 13.
`Cc1nc2ccccc2n1-c1ccccc1` gave CYP2C9 activ 0.6, CYP2C19 activ 0.3, CYP2C9 inhib 40, CYP2C19 inhib 67*, PostGolgi ctrl 21 and PostGolgi yeast -1.
Cc1ccc(S(=O)(=O)/N=S(/C)c2ccccc2)cc1 (stereo not given) was read as CYP2C9 activ 1.5, CYP2C19 activ 0.9, CYP2C9 inhib -52, CYP2C19 inhib 12, PostGolgi ctrl -4 and PostGolgi yeast -1.
For COc1cccc(/C=N/NC(=O)c2nc(-c3ccccc3)cc(-c3ccccc3)n2)c1 the results were CYP2C9 activ 0.7, CYP2C19 activ 0.7, CYP2C9 inhib 27, CYP2C19 inhib 34, PostGolgi ctrl 11 and PostGolgi yeast 0.
For COC(=O)/C=C/CSC1=N/C(=C/c2ccc(-n3cncn3)cc2)C(=O)N1 the results were CYP2C9 activ 0.7, CYP2C19 activ 1, CYP2C9 inhib 25, CYP2C19 inhib 2, PostGolgi ctrl 14 and PostGolgi yeast 1.
For CCCn1c(NC(=O)c2cccc(C)c2C)nc2ccccc21 the results were CYP2C9 activ 0.8, CYP2C19 activ 0.3, CYP2C9 inhib 17, CYP2C19 inhib 75*, PostGolgi ctrl 13 and PostGolgi yeast -3.
For C=CCn1c(SCC(=O)c2ccc(CNC(C)=O)o2)nc2scc(C3CC3)c2c1=O the results were CYP2C9 activ 0.3, CYP2C19 activ 0.4, CYP2C9 inhib 73*, CYP2C19 inhib 57*, PostGolgi ctrl 10 and PostGolgi yeast 14.
`CC1CN(C(NC(=O)C(C)(C)C)C(Cl)(Cl)Cl)CC(C)O1` (stereo not given) gave CYP2C9 activ 1, CYP2C19 activ 1, CYP2C9 inhib 4, CYP2C19 inhib 1, PostGolgi ctrl 6 and PostGolgi yeast 1.
Screening O=C(NCCN1CCCCC1)/C(=N\O)c1ccccc1 returned CYP2C9 activ 1.1, CYP2C19 activ 1, CYP2C9 inhib -7, CYP2C19 inhib 1, PostGolgi ctrl -3 and PostGolgi yeast 2.
Screening COc1cccc(NC(=O)CCNC(=O)Cn2ccc3ccccc3c2=O)c1 returned CYP2C9 activ 0.3, CYP2C19 activ 0.7, CYP2C9 inhib 71*, CYP2C19 inhib 35, PostGolgi ctrl 0 and PostGolgi yeast -7.
CCN(CC)S(=O)(=O)c1ccc(Cl)c(C(=O)OC)c1 was read as CYP2C9 activ 2.1*, CYP2C19 activ 0.7, CYP2C9 inhib -113, CYP2C19 inhib 33, PostGolgi ctrl 4 and PostGolgi yeast 4.
For COc1cccc(NC(=O)CSc2nnc(Cc3cccs3)n2-c2ccc(C)cc2)c1 the results were CYP2C9 activ 0.3, CYP2C19 activ 0.5, CYP2C9 inhib 65*, CYP2C19 inhib 45, PostGolgi ctrl 12 and PostGolgi yeast -2.
Screening CCN1C(=O)/C(=C/N(C)c2ccccc2)OC1=S returned CYP2C9 activ 0.5, CYP2C19 activ 0.2, CYP2C9 inhib 53*, CYP2C19 inhib 79*, PostGolgi ctrl 6 and PostGolgi yeast -3.
C=CCN1CN(S(=O)(=O)c2cccs2)c2nc3ccccc3nc21 was read as CYP2C9 activ 0.8, CYP2C19 activ 0.4, CYP2C9 inhib 17, CYP2C19 inhib 63*, PostGolgi ctrl 9 and PostGolgi yeast 5.
